# Experimental data from the antibiotic and cytotoxicity screens of Wong et al. (2023).
# In all, about 39,000 compounds went through this assay and about 3,300 (8.5%) were called active. The sample as a whole holds a higher share of actives than the screen did.
# System: HepG2
# Assay: cytotoxicity call (relative viability < 0.9)
# Conditions: 10 µM
row,SMILES,cytotoxicity call
1,C[C@@H]1CCCCO[C@H](CN(C)Cc2ccc(C(F)(F)F)cc2)[C@H](C)CN([C@@H](C)CO)C(=O)c2cc(NC(=O)Nc3ccc(C(F)(F)F)cc3)ccc2O1,active
2,CCCN(C)C[C@H]1OCCCC[C@H](C)Oc2ccc(NS(=O)(=O)c3ccc(Cl)cc3)cc2C(=O)N([C@H](C)CO)C[C@H]1C,inactive
3,C[C@@H]1CN([C@H](C)CO)C(=O)CCCn2nncc2CO[C@@H]1CN(C)S(=O)(=O)c1ccc(Cl)cc1,inactive
4,C[C@H](CO)N1C[C@H](C)[C@H](CN(C)C(=O)Nc2cccc3ccccc23)Oc2ccc(NS(=O)(=O)c3cccs3)cc2CC1=O,inactive
5,N#C[C@H](c1ccccn1)N1CCOCC1,inactive
6,C[C@H](CO)N1C[C@H](C)[C@@H](CN(C)C(=O)c2cnccn2)Oc2ncc(C#Cc3ccccn3)cc2C1=O,inactive
7,O=C1NC(=O)[C@H]2CC[C@H]2N1,inactive
8,CO[C@@H]1CN(C)C(=O)c2ccc(NC(=O)c3ccc(F)cc3)cc2OC[C@H](C)N(C(=O)CN(C)C)C[C@@H]1C,inactive
9,COc1ccc(S(=O)(=O)Nc2ccc3c(c2)C(=O)N([C@@H](C)CO)C[C@H](C)[C@@H](CN(C)S(=O)(=O)c2ccc(OC)cc2)O3)cc1,inactive
10,O=P(O)(O)C(Cl)(Cl)P(=O)(O)O,active
11,C[C@H](CO)N1C[C@H](C)[C@H](CN(C)C(=O)Nc2cccc3ccccc23)Oc2ccc(NC(=O)Nc3ccc(F)cc3)cc2CC1=O,inactive
12,C[C@@H]1CN([C@@H](C)CO)C(=O)c2c(c3ccccc3n2C)-c2ccccc2CO[C@H]1CN(C)Cc1ccc(Oc2ccccc2)cc1,inactive
13,CCCCC(O)c1ccccc1 (configuration not stated),inactive
14,Cc1cc(C(=O)Nc2cccc3c2O[C@H](CN(C)Cc2ccc(C(=O)O)cc2)[C@H](C)CN([C@@H](C)CO)C3=O)n(C)n1,inactive
15,CC[C@@H]1OC(=O)C[C@@H](O)[C@H](C)[C@@H](O[C@@H]2O[C@H](C)[C@@H](O)[C@H](N(C)C)[C@H]2O)[C@@H](CCN2C[C@H](C)C[C@H](C)C2)C[C@@H](C)C(=O)/C=C/C(C)=C\[C@@H]1CO[C@@H]1O[C@H](C)[C@@H](O)[C@@H](OC)[C@H]1OC,inactive
16,COC(=O)N/N=C/c1ccc([N+](=O)[O-])o1,inactive
17,C[C@@H]1CCCCO[C@@H](CN(C)C(=O)Nc2cccc3ccccc23)[C@H](C)CN([C@@H](C)CO)C(=O)c2cc(NC(=O)C3CCCCC3)ccc2O1,inactive
18,COc1ccc(S(=O)(=O)Nc2ccc3c(c2)C(=O)N([C@H](C)CO)C[C@@H](C)[C@H](CN(C)C(=O)NC(C)C)O3)cc1,inactive
19,C[C@@H]1CN([C@@H](C)CO)C(=O)CCCn2nncc2CO[C@H]1CN(C)Cc1ccc2c(c1)OCCN2C,inactive
20,COc1ccc(NC(=O)Nc2ccc3c(c2)C(=O)N([C@@H](C)CO)C[C@H](C)[C@H](CN(C)C(=O)C2CCCCC2)OCCCC[C@@H](C)O3)cc1,inactive
21,C[C@@H]1CN([C@@H](C)CO)S(=O)(=O)c2ccc(C#CC3(O)CCCC3)cc2O[C@@H]1CN(C)C(=O)c1cccnc1,inactive

row,SMILES,cytotoxicity call
1,Cl.O=C1CC2(CCCC2)CC(=O)N1CCCCN1CCN(c2ncccn2)CC1,active
2,O=C(C[C@@H]1C[C@@H]2c3cc(NC(=O)c4ccc5c(c4)OCO5)ccc3O[C@@H]2[C@H](CO)O1)NCCc1ccccc1,active
3,COc1ccc(S(=O)(=O)Nc2ccc3c(c2)CC(=O)N([C@H](C)CO)C[C@@H](C)[C@H](CN(C)Cc2ccc(C(=O)O)cc2)O3)cc1,inactive
4,C[C@@H](O[C@H]1OCCN(Cc2n[nH]nc2CN(C)C)[C@H]1c1ccc(F)cc1)c1cc(C(F)(F)F)cc(C(F)(F)F)c1,active
5,C[C@H](CO)N1C[C@H](C)[C@@H](CN(C)C(=O)Nc2ccccc2)OCCCC[C@H](C)Oc2ccc(NC(=O)C3CCCCC3)cc2C1=O,inactive
6,COCC#Cc1ccc2c(c1)O[C@H](CN(C)C(=O)c1ccccc1)[C@H](C)CN([C@@H](C)CO)S2(=O)=O,inactive
7,C[C@@H]1CCCCO[C@@H](CN(C)Cc2ccc(C(=O)O)cc2)[C@@H](C)CN([C@H](C)CO)C(=O)c2cc(NS(=O)(=O)c3cccs3)ccc2O1,inactive
8,CC(C)N1C[C@@H](C)[C@H](CN(C)Cc2ccc(Oc3ccccc3)cc2)Oc2c(C(=O)Nc3ccncc3)cccc2C1=O,inactive
9,CC(C)NC(=O)Nc1ccc2c(c1)C(=O)N([C@H](C)CO)C[C@H](C)[C@H](CN(C)Cc1ccc(C(F)(F)F)cc1)OCCCC[C@H](C)O2,inactive
10,COc1ccc(S(=O)(=O)Nc2ccc3c(c2)C(=O)N([C@@H](C)CO)C[C@@H](C)[C@@H](CN(C)Cc2ccc4c(c2)OCO4)OCCCC[C@H](C)O3)cc1,inactive
11,CC1CCC2(C(=O)O)CCC3(C)C(=CCC4C5(C)CCC(O)C(C)(C)C5CCC43C)C2C1C (configuration not stated),active
12,CN(C)CCCNC(=O)C[C@@H]1CC[C@H]2[C@H](COc3ccc(NC(=O)c4cccc(F)c4)cc3C(=O)N2C)O1,inactive
13,C[C@@H]1CCCCO[C@@H](CN(C)C(=O)Nc2ccccc2)[C@@H](C)CN([C@@H](C)CO)C(=O)c2cc(NS(=O)(=O)c3ccccc3)ccc2O1,inactive
14,C[C@@H]1CCCCO[C@H](CN(C)CC2CCCCC2)[C@@H](C)CN([C@H](C)CO)C(=O)c2cc(NC(=O)Cc3ccccc3)ccc2O1,inactive
15,COc1ccc(S(=O)(=O)N(C)C[C@@H]2Oc3c(NC(=O)Nc4cccc5ccccc45)cccc3C(=O)N([C@@H](C)CO)C[C@H]2C)c(OC)c1,active
16,C[C@@H]1CN([C@H](C)CO)C(=O)c2cc(NC(=O)Nc3cccc4ccccc34)ccc2O[C@H]1CN(C)Cc1ccccc1,inactive
17,CO[C@H]1C[C@H](O[C@H]2[C@H](C)O[C@@H](O[C@@H]3/C(C)=C/C[C@@H]4C[C@@H](C[C@]5(C=C[C@H](C)[C@@H](C6CCCCC6)O5)O4)OC(=O)[C@@H]4C=C(C)[C@@H](O)[C@H]5OC/C(=C\C=C\[C@@H]3C)[C@]54O)C[C@@H]2OC)O[C@@H](C)[C@@H]1O,inactive
18,O=C1c2ccccc2C(=O)c2c(NCCNCCO)ccc(NCCNCCO)c21,active
19,O=S(=O)(NCCCCN(C/C=C/c1ccccc1)C/C=C/c1ccccc1)c1cccc2cnccc12,inactive
20,CC(C)C#Cc1cnc2c(c1)C(=O)N([C@H](C)CO)C[C@H](C)[C@@H](CN(C)C(=O)c1ccc3c(c1)OCO3)O2,inactive
21,C[C@H](CO)N1C[C@H](C)[C@H](CN(C)C(=O)NC2CCCCC2)Oc2ccc(NC(=O)Nc3ccc(C(F)(F)F)cc3)cc2CC1=O,inactive

row,SMILES,cytotoxicity call
1,C[C@H]1CN([C@@H](C)CO)C(=O)Cc2cc(NS(=O)(=O)c3ccccc3)ccc2O[C@@H]1CN(C)S(=O)(=O)c1cn(C)cn1,inactive
2,O=C1O[C@@H](c2ccccc2)[C@@H](c2ccccc2)N2[C@@H](c3ccc(O)cc3)[C@]3(C(=O)Nc4ccccc43)[C@@H](C(=O)Nc3nc4ccccc4s3)[C@H]12,inactive
3,C[C@H]1CCCCO[C@@H](CN(C)Cc2ccc(C(F)(F)F)cc2)[C@@H](C)CN([C@@H](C)CO)C(=O)c2cc(NC(=O)CCC(F)(F)F)ccc2O1,active
4,COc1ccc2c3c([nH]c2c1)[C@H](CO)N(C[C@]13CCN(CC1)C(=O)CN(C)C)S(=O)(=O)C,inactive
5,COc1ccc(S(=O)(=O)N(C)C[C@@H]2OCCCC[C@@H](C)Oc3ccc(NC(=O)Nc4ccc(C(F)(F)F)cc4)cc3C(=O)N([C@H](C)CO)C[C@@H]2C)cc1,inactive
6,COc1cccc(S(=O)(=O)Nc2ccc3c(c2)[C@@H]2C[C@H](CC(=O)NC4CCCCC4)O[C@@H](CO)[C@@H]2O3)c1,inactive
7,CCCN(C)C[C@H]1Oc2cc(C#Cc3ccccc3OC)ccc2S(=O)(=O)N([C@@H](C)CO)C[C@H]1C,inactive
8,NC(=O)c1cc(S(=O)(=O)N2CCOCC2)ccc1F,active
9,COc1ccc([Si](C)(C)[C@H]2[C@H](CC(=O)N3CCC[C@H]3CO)O[C@@]3(C(=O)N(Cc4ccc(N5C(=O)c6cccc7cccc5c67)cc4)c4ccccc43)[C@@H]2C)cc1,inactive
10,Cc1noc(C)c1S(=O)(=O)Nc1ccc2c(c1)CC(=O)N([C@H](C)CO)C[C@@H](C)[C@@H](CN(C)CC1CC1)O2,inactive
11,C[C@@H]1CN([C@H](C)CO)C(=O)Cc2cc(NC(=O)NC3CCCCC3)ccc2O[C@H]1CN(C)S(=O)(=O)c1cn(C)cn1,inactive
12,O=C(N[C@H](c1ccc(Cl)cc1)c1ccsc1)C1CCN(Cc2ccc(Oc3ccccc3)cc2)CC1,inactive
13,C[C@@H]1CCCCO[C@H](CN(C)Cc2ccc(C(=O)O)cc2)[C@@H](C)CN([C@@H](C)CO)C(=O)c2cc(NC(=O)Nc3ccccc3)ccc2O1,inactive
14,C[C@H]1CN([C@@H](C)CO)S(=O)(=O)c2ccc(-c3ccc(C(=O)N(C)C)cc3)cc2O[C@@H]1CN(C)C(=O)C1CCOCC1,inactive
15,O=C(O)c1ccccn1,inactive
16,O=C(C[C@H]1C[C@@H]2c3cc(NC(=O)Nc4ccc(C(F)(F)F)cc4)ccc3O[C@@H]2[C@H](CO)O1)NCc1ccc(Cl)cc1,inactive
17,CN(C)CCCNC(=O)C[C@@H]1CC[C@@H]2[C@H](COC[C@H](O)CN2C(=O)Nc2cc(Cl)cc(Cl)c2)O1,inactive
18,COc1ccc(C#Cc2ccc3c(c2)O[C@@H](CN(C)C(=O)c2ccccn2)[C@H](C)CN([C@@H](C)CO)S3(=O)=O)cc1,inactive
19,C=CCC[C@@H](Cc1ccc(F)cc1)C(=O)O[C@H](CNC(=O)[C@H](CC=C)CC(=O)N(CCO)Cc1ccccc1)c1ccccc1,inactive
20,CN(C)CCC=C1c2ccccc2COc2ccccc21.Cl,active
